Experimental data as given in PubChem BioAssay (Tox21).
Inconclusive results are not listed. Activity calls are given as the source filed them. Calls follow the shape of the dose curve; as a rule, active = well fitted curve in the direction sought with a large enough effect in the repeat runs; inconclusive = weak or mixed curves; inactive = no such curve, though single readings can be large; an effect the other way counts as inactive or inconclusive.

Key:
[1] = qHTS RealTime-Glo MT Cell Viability Assay in HEK293 cells - 16 hour (AID 1224872); also: top concentration of the series differs between compounds; nearly all actives have a fitted effect of over 50% in size
How it was run: (§1)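 Tox21 10K qHTS, HEK293, 600 cells/well, RealTime-Glo reagent co-dispensed with cells; 5 h preincubation, compound by pintool, 37 C, luminescence at 0–40 h.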

[2] = qHTS RealTime-Glo MT Cell Viability Assay in HepG2 cells - 8 hour (AID 1224873); also: nearly all actives have a fitted effect of over 55% in size
How it was run: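 HepG2 cells (600/well) mixed with RealTime-Glo MT reagent, settled 5 h at 37 C/5% CO2 before compound addition. Nonlytic NanoLuc luminescence from viable-cell prosubstrate reduction read repeatedly during 40 h treatment at 37 C.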

[3] = qHTS RealTime-Glo MT Cell Viability Assay in HEK293 cells - 40 hour (AID 1224874); conditions: RealTime-Glo luminescence; max response: stronger effect = lower value; also: nearly all actives have a fitted effect of over 50% in size
How it was run: (§2)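 Measured as luminescence from the same continuously cultured HEK293 wells at successive time points (0, 8, 16, 24, 32, 40 h) after compound addition. Reagent present from seeding; dosing at 5 h; incubation 37 C.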

[4] = A CellTox Green Cytotoxicity Assay to monitor cytotoxicity in HEK293 cells - 24 hour (AID 1224875); also: series mostly up to about 77 µM; nearly all actives have a fitted effect of over 45% in size
How it was run: (§3)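 Homogeneous no-lysis format: HEK293 cell suspension mixed with CellTox Green reagent, seeded, incubated 5 h at 37 C/5% CO2, then dosed by pintool with compound in DMSO.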

[5] = A CellTox Green Cytotoxicity Assay to monitor cytotoxicity in HepG2 cells - 16 hour (AID 1224876); also: nearly all actives have a fitted effect of over 45% in size
How it was run: (§4)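 Fluorescent DNA-binding dye, 600 HepG2 cells/well, 5 h preincubation then compound in DMSO; same plates read at 0–40 h, 37 C.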

[6] = qHTS RealTime-Glo MT Cell Viability Assay in HepG2 cells - 32 hour (AID 1224877); also: nearly all actives have a fitted effect of over 55% in size
How it was run: (§5)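 Cells + NanoLuc/prosubstrate dispensed (600 cells/well) → 5 h at 37 C/5% CO2 → compounds in DMSO transferred → 40 h incubation at 37 C, luminescence read at 0, 8, 16, 24, 32, 40 h.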

[7] = A CellTox Green Cytotoxicity Assay to monitor cytotoxicity in HepG2 cells - 24 hour (AID 1224878); also: nearly all actives have a fitted effect of over 45% in size
How it was run: as §4

[8] = A CellTox Green Cytotoxicity Assay to monitor cytotoxicity in HepG2 cells - 40 hour (AID 1224879); also: nearly all actives have a fitted effect of over 40% in size
How it was run: as §4

[9] = qHTS RealTime-Glo MT Cell Viability Assay in HEK293 cells - 0 hour (AID 1224880); also: top concentration of the series differs between compounds; nearly all actives have a fitted effect of over 45% in size
How it was run: as §2

[10] = A CellTox Green Cytotoxicity Assay to monitor cytotoxicity in HEK293 cells - 32 hour (AID 1224881); also: nearly all actives have a fitted effect of over 40% in size
How it was run: as §3

[11] = A CellTox Green Cytotoxicity Assay to monitor cytotoxicity in HepG2 cells - 32 hour (AID 1224883); also: nearly all actives have a fitted effect of over 50% in size
How it was run: as §4

[12] = A CellTox Green Cytotoxicity Assay to monitor cytotoxicity in HEK293 cells - 8 hour (AID 1224884); also: nearly all actives have a fitted effect of over 35% in size
How it was run: as §3

[13] = qHTS RealTime-Glo MT Cell Viability Assay in HepG2 cells - 16 hour (AID 1224885); also: nearly all actives have a fitted effect of over 50% in size
How it was run: as §5

[14] = qHTS RealTime-Glo MT Cell Viability Assay in HEK293 cells - 24 hour (AID 1224886)
How it was run: as §1

[15] = qHTS RealTime-Glo MT Cell Viability Assay in HEK293 cells - 8 hour (AID 1224887)
How it was run: as §2

[16] = A CellTox Green Cytotoxicity Assay to monitor cytotoxicity in HEK293 cells - 16 hour (AID 1224888); also: nearly all actives have a fitted effect of over 35% in size
How it was run: as §3

[17] = A CellTox Green Cytotoxicity Assay to monitor cytotoxicity in HepG2 cells - 8 hour (AID 1224890); also: nearly all actives have a fitted effect of over 45% in size
How it was run: as §4

[18] = qHTS assay to identify small molecule antagonists of the estrogen receptor alpha (ER-alpha) signaling pathway using the BG1 cell line in the presence of 0.1 nM 17-beta-estradiol - cell viability counter screen (AID 1259241); also: nearly all actives have a fitted effect of over 40% in size
How it was run: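 Estradiol-stimulated (0.1 nM) VM7Luc4E2 cells exposed to compounds 22 hr; viability measured by fluorescence of cleaved CellTiter-Fluor substrate after 30 min.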

[19] = qHTS RealTime-Glo MT Cell Viability Assay in HepG2 cells - 0 hour (AID 1224889); also: nearly all actives have a fitted effect of over 50% in size
How it was run: as §5

[20] = A CellTox Green Cytotoxicity Assay to monitor cytotoxicity in HepG2 cells - 0 hour (AID 1224882); also: nearly all actives have a fitted effect of over 35% in size
How it was run: as §4
% is scaled to controls: 0 for no effect and ±100 for the full control effect.

CCOC(=O)c1ncn2c1CN(C)C(=O)c1c(I)cccc1-2
inactive: Potency [1] | outcome [2] | max response [3] 1.2% | Potency [4] | Potency [5] | Potency [6] | Potency [7] | Potency [8] | outcome [9] | Potency [10] | Potency [11] | Potency [12] | Potency [13] | Potency [14] | Potency [15] | Potency [16] | Potency [17]

C=CC(=O)OCCN(C)C
inactive: Potency [1] | outcome [2] | max response [3] 14.5% | Potency [4] | Potency [5] | Potency [6] | Potency [7] | Potency [8] | outcome [9] | Potency [10] | Potency [11] | Potency [12] | Potency [13] | Potency [14] | Potency [15] | Potency [16] | Potency [17] | outcome [18]

CCC1(CC)C(=O)C=CNC1=O
inactive: Potency [1] | outcome [2] | max response [3] 1.59% | Potency [4] | Potency [5] | Potency [6] | Potency [7] | Potency [8] | outcome [9] | Potency [10] | Potency [11] | Potency [12] | Potency [13] | Potency [14] | Potency [15] | Potency [16] | outcome [19] | Potency [17] | outcome [18]

CCCCCCCC(=O)Cl
inactive: Potency [1] | outcome [2] | max response [3] 5.36% | Potency [4] | Potency [5] | Potency [6] | Potency [7] | Potency [8] | outcome [9] | Potency [10] | Potency [11] | Potency [12] | Potency [13] | Potency [14] | Potency [15] | Potency [16] | Potency [17] | outcome [18]

O=C(CCl)NCO
inactive: Potency [1] | outcome [2] | max response [3] 1.67% | Potency [4] | Potency [5] | Potency [6] | Potency [8] | outcome [9] | Potency [10] | outcome [20] | Potency [11] | Potency [12] | Potency [13] | Potency [14] | Potency [15] | Potency [16] | outcome [19] | Potency [17] | outcome [18]

CCOC(=O)CCl
inactive: Potency [1] | outcome [2] | max response [3] 14.4% | Potency [4] | Potency [5] | Potency [6] | Potency [7] | Potency [8] | outcome [9] | Potency [10] | Potency [11] | Potency [12] | Potency [13] | Potency [14] | Potency [15] | Potency [16] | outcome [19] | Potency [17]

CC[C@@H](CO)NC(=O)[C@@H]1C=C2c3cccc4c3c(cn4C)C[C@H]2N(C)C1
inactive: Potency [1] | outcome [2] | max response [3] -3.36% | Potency [4] | Potency [5] | Potency [6] | Potency [7] | Potency [8] | outcome [9] | Potency [10] | Potency [11] | Potency [12] | Potency [14] | Potency [15] | Potency [16] | outcome [19] | Potency [17]

ClCOCCl
inactive: Potency [1] | outcome [2] | max response [3] 12.2% | Potency [4] | Potency [5] | Potency [6] | Potency [7] | Potency [8] | outcome [9] | Potency [10] | Potency [11] | Potency [12] | Potency [13] | Potency [14] | Potency [15] | Potency [16] | outcome [19] | Potency [17] | outcome [18]

COc1cccc([C@@]2(O)CCCC[C@@H]2CN(C)C)c1
inactive: Potency [1] | outcome [2] | max response [3] 0.459% | Potency [4] | Potency [5] | Potency [6] | Potency [7] | Potency [8] | outcome [9] | Potency [10] | Potency [11] | Potency [12] | Potency [13] | Potency [14] | Potency [15] | Potency [16] | outcome [19] | Potency [17]

Oc1ccc2c3c1O[C@H]1[C@@H](O)C=C[C@H]4[C@@H](C2)NCC[C@@]341
inactive: Potency [1] | outcome [2] | max response [3] -1.32% | Potency [4] | Potency [5] | Potency [6] | Potency [7] | Potency [8] | Potency [10] | outcome [20] | Potency [11] | Potency [12] | Potency [13] | Potency [14] | Potency [16] | outcome [19] | Potency [17] | outcome [18]

ClCCCCCCCl
inactive: Potency [1] | outcome [2] | max response [3] 5.82% | Potency [4] | Potency [5] | Potency [6] | Potency [8] | outcome [9] | Potency [10] | outcome [20] | Potency [11] | Potency [12] | Potency [13] | Potency [14] | Potency [16] | outcome [19] | Potency [17] | outcome [18]

CCOP(=S)(OCC)SCCl
inactive: Potency [1] | outcome [2] | max response [3] -0.801% | Potency [4] | Potency [5] | Potency [6] | Potency [7] | Potency [8] | outcome [9] | Potency [11] | Potency [12] | Potency [14] | Potency [15] | Potency [16] | outcome [19] | Potency [17] | outcome [18]

CCC(C(N)=O)N1CCCC1=O (stereo not given)
inactive: Potency [1] | outcome [2] | max response [3] 6.54% | Potency [4] | Potency [5] | Potency [6] | Potency [7] | Potency [8] | outcome [9] | Potency [10] | Potency [11] | Potency [12] | Potency [13] | Potency [14] | Potency [15] | Potency [16] | outcome [19] | Potency [17] | outcome [18]

CCOc1cc(OP(=S)(OC)OC)nc(CC)n1
inactive: Potency [1] | outcome [2] | max response [3] 6.75% | Potency [4] | Potency [5] | Potency [6] | Potency [7] | Potency [8] | outcome [9] | Potency [10] | Potency [11] | Potency [12] | Potency [13] | Potency [15] | Potency [16] | outcome [19] | Potency [17] | outcome [18]

CCCCCCCCSC(=O)Oc1cc(Cl)nnc1-c1ccccc1
inactive: Potency [1] | outcome [2] | max response [3] 6.25% | Potency [4] | Potency [5] | Potency [6] | Potency [8] | outcome [9] | Potency [10] | outcome [20] | Potency [11] | Potency [12] | Potency [13] | Potency [15] | Potency [16] | outcome [19] | Potency [17] | outcome [18]

CC(=NC#N)N(C)Cc1ccc(Cl)nc1
inactive: Potency [1] | outcome [2] | max response [3] 8.58% | Potency [4] | Potency [5] | Potency [6] | Potency [8] | outcome [9] | Potency [10] | outcome [20] | Potency [11] | Potency [12] | Potency [13] | Potency [14] | Potency [15] | Potency [16] | outcome [19] | Potency [17] | outcome [18]
